BAZ2B inh – inhibitors of human BAZ2B bromodomain; Q9UIF8; AlphaScreen BAZ2B-H3K14Ac peptide displacement; Potency, µM (top dose mostly 114 µM), actives largely listed as inhibitors; 4.4% of 360,000 active; further: nearly all actives have a fitted effect of over 60% in size
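BAZ2B 50 nM plus b-H3(5-23)K14Ac 50 nM, PBS pH 7.4/0.01% Tween-20, 30 min RT; compound added (max 110 uM), 30 min RT; streptavidin donor/Ni-chelate acceptor beads 10 ug/mL final, 20 min dark; AlphaScreen read.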
JMJD2A Tudor inh – JMJD2A Tudor domain (human) inhibition | O75164 | AlphaScreen JMJD2A-Tudor / H3K4me3 peptide binding | Potency, µM (series often up to 114 µM), actives largely listed as inhibitors | 4.4% of 390,000 active; further: nearly all actives have a fitted effect of over 50% in size
TDP1 block – blocks human tyrosyl-DNA phosphodiesterase 1; 0.28% of 350,000 active; recombinant TDP1, AlphaScreen DNA substrate cleavage; AID 485290; Q9NUW8; Potency, µM (titrated, usually from 130 µM), hits mostly inhibitors; further: nearly all actives have a fitted effect of over 40% in size
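Here, a 5' biotin and 3' phosphotyrosine-FITC DNA oligonucleotide reports Tdp1 activity: intact substrate bridges AlphaScreen beads, while cleavage leaves a 3' phosphate and drops signal. All incubations at room temperature.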
G9a inh – G9a (human) methyltransferase inhibition; G9a H3K9 monomethylation, AlphaScreen, 2 h; Potency, µM (highest dose often 102 µM), hits mostly inhibitors; 8.8% of 350,000 active; AID 504332; further: nearly all actives have a fitted effect of over 75% in size
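Quantitative HTS format: methyltransferase activity on a biotin-tagged H3K9 peptide is measured by AlphaScreen, using a rabbit anti-monomethyl-H3K9 antibody with streptavidin donor and anti-IgG acceptor beads. Final levels are 20 nM enzyme, 500 nM peptide, 20 uM SAM; 2 h RT.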
HP1b chromo inh – inhibitors of HP1-beta chromodomain binding to methylated histone tails | P83916 | AlphaScreen HP1-beta / biotin-H3K9me3 peptide binding | Potency, µM (highest dose often 114 µM), actives largely listed as inhibitors | 0.56% of 390,000 active | AID 540317; further: nearly all actives have a fitted effect of over 70% in size
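Compound inhibition of the preformed complex between 50 nM HP1-beta and 50 nM biotinylated H3K9me3 peptide was read by AlphaScreen. Buffer was PBS pH 7.4 with 0.01% Tween-20. Incubations ran 30 min at room temperature, with 10 ug/mL donor/acceptor beads.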
Sfp inh – inhibitors of Bacillus subtilis Sfp phosphopantetheinyl transferase; Q9F4F7; Biochemical Sfp PPTase activity, qHTS; Potency, µM, most hits filed as inhibitors; 3.5% of 310,000 active; AID 1490;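 further: the enzyme is Sfp with the accession as filed and its product quenches rhodamine fluorescence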
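Compounds were incubated with enzyme (final 15 nM) for 15 min at room temperature before substrate addition started the reaction. Fluorescence at 525 nm excitation, 598 nm emission was recorded immediately and after 30 minutes.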
A number is an active result; n = inactive; u = inconclusive; x = no result shown; ! = not confirmed by another sample; [ ] = dose if it differs, or a comment. Compounds with a hit are over-represented: about 12% of the library has one in this group of screens. The call rests on the fitted dose curve; in most records, active means well fitted curve in the direction sought with a large enough effect; inconclusive means small, poorly fitted or top-dose-only effect, or another doubt; inactive means no such curve, though single readings can be large; an effect the other way counts as inactive or inconclusive.

SMILES | BAZ2B inh | JMJD2A Tudor inh | TDP1 block | G9a inh | HP1b chromo inh | Sfp inh
O=C(C1CCN(CCCc2ccccc2)CC1)N1CCCCC1 | u | 0.891µM | n | 20µM | u | n
COc1cc(/C=N/NC(=O)C(=O)NCc2ccco2)cc(Cl)c1O | u | u | n | n | n | n
Cc1cc(C)c(NC(=O)CN(C)C(=O)CCC(=O)c2ccc(C)s2)c(C)c1 | n | n | n | n[12.7 µM] | n | x
Cc1cc(C)c(C#N)c(SCC(=O)Nc2c(C)n(C)n(-c3ccccc3)c2=O)n1 | x | n | n | x | n | x
O=[N+]([O-])c1ccc(O)c(/C=N/Nc2nn[nH]n2)c1 | 6.3µM | 10µM | n | n | n | n
O=C(CSc1ncccn1)NC(=O)NCc1ccco1 | x | n | x | n | n | n
S=C(NNC(=S)Nc1ccccc1)Nc1ccccc1 | n | n | x | 0.35µM | u | 50µM
COc1cc(CNc2ccc(C(=O)O)cc2)cc(Br)c1OCC(=O)NC(C)(C)C | n | n | n | n | n | n
CC(=O)Nc1ccc2c(c1)OCCOCCOc1cc(NC(C)=O)ccc1OCCO2 | n | n | n | 50.1µM | n | n
COc1cc2c(cc1NCc1ccccn1)oc1ccccc12 | 45µM | 45µM | n | u | u | n
Cc1ccc(-n2c3c(cc(-c4nc(-c5ccc(Cl)cc5)cs4)c2=O)C(=O)CC(C)(C)C3)cc1C | n | n | n | 16µM | n | x
COc1ccc(C(=O)C2CCCN(C(=O)Cc3c(C)noc3C)C2)cc1OC (centres undefined) | n | n | n | x | n | n
CCOc1ccccc1Nc1nc(N)nc(CSc2nccc(C)n2)n1 | n | n | n | n[12.7 µM] | n | n
CCOc1ccc(-c2cc(C)n3nc(C(=O)Nc4cc(Cl)ccc4O)cc3n2)cc1 | n | n | n | n | n | x
O=C1S/C(=C\c2ccc(N3CCOCC3)o2)C(=O)N1c1ccccc1 | u | n[11.4 µM] | n | 5µM | n | 4µM
CSc1nsc(SC)c1NC(=O)Nc1ccccc1C | n | n[11.4 µM] | n | n | n | n
COc1ccc(C2=Nc3ccc(C)cc3NC(c3ccc(Cl)cc3)=N2)cc1 | n | n | n | n | n | x
CC(C)c1ccc(Nc2ncnc3onc(-c4ccc(F)cc4)c23)cc1 | n | n | n | n | n | x
CCN(c1ccccc1)S(=O)(=O)c1ccc2[nH]cc(C(=O)NCc3ccc(C)cc3)c(=O)c2c1 | n | 56µM | x | n | n | x
CCOC(=O)CSc1n[nH]c(NC(=O)CC)n1 | n | n | x | u | n | n
Cc1cc(C)cc(Cn2ncc3c4sc(C)cc4n(C)c3c2=O)c1 | x | n | x | x | x | x
COc1ccccc1OCC#CCn1ccnc1 | 18µM | 5.6µM | n | 3.2µM | u | n
CCCCOc1ccc(C2=NC(c3cccs3)=Nc3ccc(OC)cc3N2)cc1 | u | 40µM | n | u | n | x
OC1CCCN(CC(O)COC(c2ccc(F)cc2)c2ccc(F)cc2)C1 (centres undefined) | 50µM | 10µM | x | 45µM | n | u
Cc1ccc(/C=C/C(=O)Nc2cccc3ncccc23)o1 | n | u | n | u | n | 20µM
SMILES | BAZ2B inh | JMJD2A Tudor inh | TDP1 block | G9a inh | HP1b chromo inh | Sfp inh
Cc1ccc(-c2nc3nc(C)cc(C)n3c2Nc2ccc3c(c2)OCCO3)cc1 | u | u | n | u | n | x
O=C(Nc1ccc(Cl)cc1)c1cc(S(=O)(=O)N2CCc3ccccc32)ccc1F | n | n | n | n | n | x
COc1ccccc1OCC(=O)Nc1sc2c(c1C(N)=O)CCC2 | x | u | n | x | n | x
O=C(Cc1cccs1)NC1C(=O)N2C(C(=O)[O-])=C(C[n+]3ccccc3)CSC12 (centres undefined) | x | x | 2.2µM | n[2.33 µM] | x | u
COc1ccc(-c2c(-c3ccc4c(c3)OCO4)c3ccccc3n2C)cc1 | x | u | x | x | n | x
CC(C)Oc1ccc(C(=O)CCN2CCCCC2)cc1 | n | n | n | 7.94µM | n | n
O=C(NC1CC1)C1CC(=O)N(c2ccc(F)cc2)C1 (centres undefined) | n | n | x | n | n | n
Clc1ccc(CN2CCCCCCC2)cc1Cl | n | 28µM | n | u | n | n
CSCC[C@H](NC(=O)N1CCn2c1nc1ccccc12)C(=O)N[C@H](Cc1ccccc1)C(=O)O | u | u | x | n[12.7 µM] | n | n
COc1ccc(NC(=O)N(C)C[C@H]2Oc3ccc(NS(=O)(=O)c4cccs4)cc3C(=O)N([C@@H](C)CO)C[C@@H]2C)cc1 | x | n | n | x | n | x
CN(C)C=NC1=NN(c2cccc(C(F)(F)F)c2)CC1 | u | u | n | 2.24µM | n | n
Cc1cccc(N2CCN(Cc3ccc(Br)o3)CC2)c1C | u | 28µM | x | 25µM | n | n
CCCn1c(-c2ccc(F)cc2)nc2c(NC(C)CN(C)C)nc(C)nc21 (centres undefined) | x | x | n | x | x | n
O=C1c2cc(CO)cc(O)c2C(=O)c2c(O[C@@H]3OC(CO)[C@@H](O)[C@@H](O)[C@@H]3O)cccc21 (some centres undefined) | x | n | x | x | n | x
O=C(NCc1cccnc1)c1ccc(S(=O)(=O)N2CCOCC2)cc1 | n | n | n | n | n | n
O=C(Nc1ccc(Br)cc1)Nc1nc2c(s1)CCCCCC2 | n | n | n | n | n | x
Nc1c(/C=C2\C=Nc3ccccc32)c(=O)nc2sc(CC(=O)N3CCOCC3)nn12 | n | n | n | n | n | n
C=Cc1ccc(Cn2c(=O)cc(C)c3c(C)nn(C)c32)cc1 | n | n | n | n | n | x
C/C(=N\Nc1nc(C)cc(C)n1)c1ccc(N2CCOCC2)cc1 | n | n | n | n | n | n
Cc1ccc(NCc2nnc(SCC(=O)NCc3ccco3)n2CC2CCCO2)cc1Cl (centres undefined) | n | 79.4µM | n | u | n | n
CCN(CC)S(=O)(=O)c1ccc2c(c1)N(CC(=O)NCCc1ccc(OC)c(OC)c1)C(=O)CO2 | n | n | n | n | n | x
O=C1NC(=S)S/C1=C\c1coc2ccccc2c1=O | u | u | n | 50µM | n | n
O=[N+]([O-])c1cc(CN2CCCC2)ccc1Sc1ccc(Cl)cc1 | 40µM | 35µM | n | 35µM | 40µM | n
Cc1ccc(C)c(CN2CCSCC2)c1 | u | 7.1µM | x | x | n | n
COc1ccc(C(=O)NCC(=O)N/N=C/c2ccco2)cc1OC | n | n | n | 71µM | n | n
Cc1cc(C)c(OCC(=O)N(Cc2ccc(N(C)C)cc2)Cc2ccco2)c(C)c1 | 8.9µM | 20µM | n | 13µM | u | x
CCNC(=O)C1CC(=O)N(Cc2ccc3c(c2)OCO3)C(=Nc2ccc(OCC)cc2)S1 (centres undefined) | 50µM | n | n | n[12.7 µM] | n | n
COc1ccccc1NC(=S)N(CCc1c(C)[nH]c2ccccc12)Cc1cccs1 | n | u | n | u | n | n
COc1cc(OC)cc(-c2nnc(NC(=O)Cc3ccc(F)cc3)o2)c1 | n | n | n | n | n | n
